Screening data from PubChem.
This is a sample that favours compounds with a hit; in the whole collection about 10% have one here.
HPGD inh – qHTS Assay for Inhibitors of HPGD (15-Hydroxyprostaglandin Dehydrogenase); Potency, µM, for inactives: top-dose activity change, negative = inhibition, usual class: inhibitors; 150,000 tested, 4.3% active; purified HPGD, NADH fluorescence kinetic, PGE2 substrate; AID 894, 2007; active = well fitted inhibition curve with a large enough effect, not every such curve was filed as active; inconclusive = small, poorly fitted or top-dose-only effect, or another doubt; inactive = no such curve, though single readings can be large or run the other way; note: potency is the fitted concentration of half-maximal effect
Target sequence (P15428 whole entry, looked up): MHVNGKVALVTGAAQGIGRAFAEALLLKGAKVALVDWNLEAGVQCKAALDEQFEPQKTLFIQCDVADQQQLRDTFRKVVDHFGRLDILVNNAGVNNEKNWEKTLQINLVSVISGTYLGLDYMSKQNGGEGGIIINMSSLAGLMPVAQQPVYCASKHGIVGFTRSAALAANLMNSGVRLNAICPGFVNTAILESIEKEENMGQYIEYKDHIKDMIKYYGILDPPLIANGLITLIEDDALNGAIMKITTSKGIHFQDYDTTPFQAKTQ
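NADH formation kinetics: reaction with 30 uM PGE2 and 1 mM NAD+ (final), 20 nM enzyme, Tris-HCl pH 8 with Tween 20, after 15 min compound preincubation at room temperature. Fluorescence change, last versus first of five reads.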
ALDH1A1 inh – qHTS Assay for Inhibitors of Aldehyde Dehydrogenase 1 (ALDH1A1); Aldehyde dehydrogenase 1A1 (Homo sapiens), P00352; Purified ALDH1A1, NADH fluorescence, propionaldehyde substrate; Potency, µM (top dose mostly 75.3 µM), for inactives: at the highest dose activity, negative = inhibition, hits mostly inhibitors; 220,000 tested, 7.3% active; AID 1030, 2008; active = well fitted inhibition curve with a large enough effect, not every such curve was filed as active; inconclusive = small, poorly fitted or top-dose-only effect, or another doubt; inactive = no such curve, though single readings can be large or run the other way;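 note: potency is the fitted concentration of half-maximal effect; plate controls were no enzyme wells and a reference inhibitor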
Target sequence (P00352 whole entry, looked up): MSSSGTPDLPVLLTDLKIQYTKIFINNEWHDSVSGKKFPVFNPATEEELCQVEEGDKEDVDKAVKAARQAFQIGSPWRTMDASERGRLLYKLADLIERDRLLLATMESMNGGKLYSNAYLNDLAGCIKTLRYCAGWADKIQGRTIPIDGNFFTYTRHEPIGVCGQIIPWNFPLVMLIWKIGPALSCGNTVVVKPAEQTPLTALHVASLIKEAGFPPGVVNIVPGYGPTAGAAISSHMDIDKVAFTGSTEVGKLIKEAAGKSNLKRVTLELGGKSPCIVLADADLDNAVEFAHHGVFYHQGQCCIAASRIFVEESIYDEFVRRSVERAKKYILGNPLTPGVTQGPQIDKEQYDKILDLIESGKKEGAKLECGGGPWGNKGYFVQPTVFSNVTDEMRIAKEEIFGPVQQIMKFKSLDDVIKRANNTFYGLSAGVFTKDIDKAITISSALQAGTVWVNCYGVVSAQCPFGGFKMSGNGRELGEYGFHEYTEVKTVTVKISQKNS
PNC assembly inh – High Content Assay for Compounds that inhibit the Assembly of the Perinucleolar Compartment; PC3M PTB-GFP, PNC prevalence imaging, 16 h; stronger effect = lower value; activity change (PNC), negative = inhibition, % at 10 µM; 140,000 tested, 3.1% active;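 active = readout at or below -70, meaning at least 70% loss of cells showing the perinucleolar compartment, a nuclear body marking cancer cells; inconclusive = readout between -30 and a set limit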;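 note: plate controls were DMSO wells for no effect and camptothecin positive control wells for full effect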
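PC3M cells stably expressing PTB-GFP, 750–1000 cells/well, treated 16 h at 37 °C with compound (23 nl of library stock), in duplicate. After paraformaldehyde fixation and Hoechst stain, imaged at 20x; PNC prevalence scored by image analysis.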
aGal spleen mod – qHTS Assay for Inhibitors and Activators of Human alpha-Galactosidase From Spleen Homogenate. Alpha-galactosidase A (Homo sapiens), P06280. human spleen homogenate, 4MU-alpha-Gal fluorescence, 40 min. Potency, µM (series often up to 80 µM), inactives show top-dose activity change, negative = inhibition, most hits filed as inhibitors. 240,000 tested, 0.008% active;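 note: potency is the fitted concentration of half-maximal effect; 0% = enzyme with vehicle and -100% = no enzyme basal signal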
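qHTS titration in buffer at pH 5.0. Alpha-galactosidase activity in spleen homogenate was measured via 4-methylumbelliferone release from 1 mM fluorogenic substrate after 40 min at 37C and a pH 10 stop. AC50 came from Hill fits of control-normalized data.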
12-hLO inh – qHTS Assay for Inhibitors of 12-hLO (12-human lipoxygenase); Polyunsaturated fatty acid lipoxygenase ALOX12 (Homo sapiens), P18054; AID 1452, 2008; 150,000 tested, 0.12% active; purified 12-hLO, xylenol orange hydroperoxide absorbance; Potency, µM (highest dose often 57.1 µM), for inactives: at the top dose activity change, negative = inhibition, usual class: inhibitors; note: potency is the fitted concentration of half-maximal effect; nearly all actives have a fitted effect of over 55% in size
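Lipoxygenase turnover measured by absorbance at 573 and 405 nm after Fe-XO development. Human 12hLO 150 nM, arachidonate 40 uM, pH 7.0 Hepes buffer with detergent; 15 min compound preincubation, 30 min reaction.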
GLA inh pH 4.5 – qHTS Assay for Inhibitors of Human alpha-Galactosidase at pH 4.5 | activity change, negative = inhibition, % at 105 µM | purified enzyme, 4-MU-alpha-Gal fluorescence, pH 4.5 | 230,000 tested, under 10 active;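 note: 0% = full activity with enzyme and -100% = basal without enzyme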
Numbers without * were called inactive; ? = inconclusive; / = not tested or not shown; [ ] = remark or other dose. Unless noted, calls come from the whole dose curve; as a rule, active = well fitted curve in the direction sought with a large enough effect; inconclusive = small, poorly fitted or top-dose-only effect, or another doubt; inactive = no such curve, though single readings can be large; an effect the other way counts as inactive or inconclusive. Unless noted, % is set by controls: 0 for no effect and ±100 for the full control effect.

SMILES | HPGD inh | ALDH1A1 inh | PNC assembly inh | aGal spleen mod | 12-hLO inh | GLA inh pH 4.5
O=C(O)c1nnsc1-c1ccc(-c2snnc2C(=O)O)cc1 | -21.7% | 3.98µM* | / | / | 2.9%[11.4 µM] | /
COCCCn1c(SCC(=O)Nc2ccc(C(=O)OC)cc2)nc2ccccc2c1=O | -15.3% | ? | -116.8* | 1.9% | -17.9% | 4.0
O=C(CSc1nc2scc(-c3ccco3)c2c(=O)n1-c1ccccc1)N1CCOCC1 | -12.7% | ? | -18.3 | -3.9% | -2.4% | -5.5
O=C(Nc1c2c(nc3c1CCC3)CCCC2)c1ccccn1 | -3.7% | 6.9% | 58.0 | -3.1% | 4.1% | -7.3
Cc1onc(-c2c(F)cccc2Cl)c1C(O)c1ccc(F)cc1 (stereo not drawn) | / | / | / | 3.2% | / | 1.1
COCCn1c(=O)c(CCc2ccccc2)nc2cnc(Oc3cccc(Cl)c3)nc21 | -9.2% | 14.1µM* | / | -1.7% | -5.0% | /
CC(C)(C)c1ccc(OCC(=O)N/N=C/C2CC=CCC2)cc1 (stereo not drawn) | / | 31.6µM* | / | 1.3% | / | -2.6
N[C@@H](Cc1ccnnc1)C(=O)O | -10.2% | -1.2%[13.5 µM] | / | / | -4.5%[11.4 µM] | /
CCCC=O | -11.2% | 3.55µM* | / | 11.8% | -0.5% | /
CC1(C)CC[C@]2(C(=O)O)CC[C@@]3(C)C(=CCC4[C@@]5(C)CCC(O)C(C)(C)C5CC[C@@]43C)C2C1 (stereo partly drawn) | 0.2% | 4.1% | / | 15.8% | -0.9% | -3.3
COc1cccc(Nc2ncc3nc(-c4cccs4)c(=O)n(C[C@H]4CCCO4)c3n2)c1 | / | -0.9% | / | -3.5% | / | /
CN(C)/C=C/C(=O)c1nnn(C2CCCCC2)c1NC1CCCCC1 | -20.6% | 14.1µM* | 20.7 | 0.7% | ? | -6.0
CC1CCc2c(C(=O)Nc3ccccn3)csc2C1 (stereo not drawn) | / | / | / | -6.0% | / | -12.3
COc1cc(OC)cc(C(=O)N2CCN(Cc3ccccc3[N+](=O)[O-])CC2)c1 | / | 1.41µM* | / | 1.2% | / | 3.3
Cc1ccc(C(=O)CCNc2ccccc2)o1 | -3.8% | 15.8µM* | -17.3 | 4.8% | -3.2% | 3.6
CCOC(=O)c1c(C)n(C)c2ccc(OC)c(NC(=O)CN3CCN(C4CCCCC4)CC3)c12 | -9.1% | ? | ? | -6.3% | 2.5% | -6.0
CC(C)CC(C(=O)N1CCOCC1)N1Cc2ccccc2C1=O (stereo not drawn) | / | -3.0% | / | 0.5% | / | 2.9
CC(NC(=O)c1ccc(F)cc1)C(c1cccs1)N1CCN(C)CC1 (stereo not drawn) | -11.9% | 10.6% | -115.7* | -7.8% | 10.9% | 7.3
COc1ccc(NC(=O)CSc2nnc(Cc3cccn3C)n2-c2ccc(OC)cc2)cc1 | -3.0% | 14.1µM* | -17.0 | -14.2% | -0.8% | -8.7
Cc1nnc(NC(=O)C2CCN(c3cnccn3)CC2)s1 | -10.4% | 5.6% | -21.6 | 4.4% | -3.2% | -15.3
Cc1noc(C)c1C(=O)N1CCC2(CC1)CCN(c1ccncc1)CC2 | ? | ? | / | 14.2% | 2.5% | /
CN(C)C(=O)c1ccc(-c2nc(Nc3ccccc3)c3ccccc3n2)cc1 | / | 16.2% | / | 6.0% | / | /
O=C(COC(=O)/C=C/c1ccc(Cl)cc1)NCCC1=CCCCC1 | -16.1% | 8.1% | -89.6* | 5.3% | -1.0% | -8.4
COc1cccc(OC)c1OCCNC[C@@H]1CSc2ccccc2O1 | / | / | / | / | 1.1% | /
COc1nc2ccc(C)cc2cc1-c1noc(-c2ccccc2)n1 | ? | -4.4% | 9.8 | -0.7% | 2.2% | -12.7
SMILES | HPGD inh | ALDH1A1 inh | PNC assembly inh | aGal spleen mod | 12-hLO inh | GLA inh pH 4.5
CCC1(C)Cc2nc3[nH]c(=S)n(-c4ccccc4C)c(=O)c3cc2CO1 (stereo not drawn) | / | / | / | 2.7% | / | 3.2
Cc1cccc(-c2nc(CS(=O)CC(=O)N3CCc4ccccc4C3)c(C)o2)c1 (stereo not drawn) | ? | ? | -105.7* | 0.9% | -3.0% | 5.2
Cc1cc(/C(N)=N/OC(=O)c2ccccc2Cl)no1 | / | 1.7% | / | 0.5% | / | 1.6
O=C(CN1CCc2ccccc21)NC(=O)NCc1ccccc1 | / | 7.08µM* | / | -3.9% | / | -4.3
COC(=O)[C@@]1(Cc2ccc(F)cc2)[C@H]2c3cc(C(=O)N(C)C)n(CCc4ccc(O)c(O)c4)c3C[C@H]2CN1C(=O)c1ccccc1 | ? | -8.5% | / | 0.2% | -29.9% | -4.9
Cn1c(=O)c(C#N)c(-c2ccc(F)cc2)c2cc(C(=O)c3cc(Cl)cc(Cl)c3O)cnc21 | / | / | / | 7.5% | / | -6.0
CCOC(=O)C1=C(Cc2ccc(F)cc2)C(=O)c2ccccc2C1=O | 7.94µM* | ? | ? | -4.6% | ? | -5.2
NC1=NC(=O)/C(=C/c2cn(Cc3ccccc3)c3ccccc23)S1 | 28.2µM* | 0.8% | -9.4 | -5.7% | -19.6% | -5.1
CO[C@@H]1COC(=O)[C@@H](CCSC)NC(=O)C/C=C\[C@@H](C)COC(=O)CCC[C@H]1C | / | 4.1%[13.5 µM] | / | 4.4%[17.5 µM] | / | /
Cc1cc(C)c(C(N)=O)c(Nc2cccc(Cl)c2)n1 | -19.8% | 0.0% | -100.0* | 6.7% | -7.9% | -1.7
O=C(CCn1c(=O)c2ccccc2n(Cc2cccc([N+](=O)[O-])c2)c1=O)N1CCc2ccccc2C1 | 15.8µM* | ? | 43.5 | 2.5% | 1.5% | -5.7
CC(C)Sc1nc2c(c(=O)[nH]c(=O)n2C)n1Cc1ccc(Cl)cc1 | ? | 35.5µM* | -7.9 | -2.8% | -0.6% | 3.7
CCCOC(=O)c1ccc(NC(=O)c2c(Cl)ccc(Cl)c2OC)cc1 | -7.9% | ? | 9.5 | -4.8% | -1.4% | -17.2
C/C(=N\Nc1ccc(C(F)(F)F)cn1)c1ccc(S(=O)(=O)NCc2ccco2)cc1 | -20.9% | 5.9% | 14.1 | -2.4% | -0.2% | 15.1
O=S(=O)(NCC(O)COCc1ccco1)c1cccs1 (stereo not drawn) | -8.1% | 7.94µM* | ? | 4.4% | -6.4% | -3.0
CC(=O)OCC(=O)NCc1ccc2c(c1)OCO2 | 20µM* | 10.5% | ? | -4.3% | -4.3% | -5.2
COc1ccc(/C=N/NC(=O)CNc2ccc(Br)cc2)c(C(=O)O)c1OC | / | -7.8% | / | -7.4% | / | -2.9
Cc1ccc2c(Cl)c(C(=O)NCC3CCCO3)sc2c1 (stereo not drawn) | 14.1µM* | -9.0% | 34.5 | 4.5% | -4.0% | 2.8
O=C(NCC1CCCO1)c1cc(C(=O)C2CCCCC2)c[nH]1 (stereo not drawn) | / | -1.3% | / | 2.7% | / | 6.5
